Source: PubChem
pAkt inh – HTS Assay for Inhibitors of Akt Phophorylation: Primary Screen. Neuro2A IGF-stimulated pAkt S473 HTRF, 20 min; hits give low values. activity change, % for hits at 50 µM. hit rate 0.32% among 360,000. AID 651550, 2012; in the data active means activity change below about -80%; inconclusive means mostly about -51% to -80%
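Neuro2A cells (4,500/well, DMEM with 0.5% FBS) were treated with compound at a single 50 µM final concentration, stimulated with 6 nM IGF for 20 min at 37 °C, and lysed. Phospho-Akt Ser473 was read by HTRF as 665/615 ratio ×10^4.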
MmCpn inh – Inhibitors of TCP-1 ring complex (TRiC) of Methanococcus maripaludis (MmCpn): qHTS. Chaperonin Mm-Cpn (Methanococcus maripaludis). purified Mm-Cpn ATPase, ADP Transcreener TR-FRET. Potency, µM (highest dose often 76.9 µM), most hits filed as inhibitors. hit rate 0.031% among 330,000. AID 504842, 2011; further: nearly all actives have a fitted effect of over 80% in size
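Quantitative HTS used 25 nM Mm-CPN and 10 uM ATP in magnesium/KCl Tris buffer, pH 7.4, with 1 mM DTT. Hydrolysis ran 30 min at 37°C; ADP was read by HTRF.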
Epigenetic derep – Quantitative High-Throughput Screen for Regulators of Epigenetic Control. murine LDR cells, GFP reporter derepression, 30 h. Potency, µM (titrated, usually from 53.9 µM), most hits filed as activators. hit rate 0.2% among 280,000; further: nearly all actives have a fitted effect of over 60% in size
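In this reporter-derepression format, murine cells bearing a silenced integrated CMV-GFP locus incubate with test compound (30 h, 37 C), then are washed and imaged; fluorescent objects of 20–120 um count as induced cells.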
CCT chaperon mod – High-Throughput Screening for Modulators of Cytosolic Chaperonin Activity | purified chaperonin ATPase assay, HTRF ADP detection, 30 min | activity change, % (test concentration not listed), hits read low | hit rate 0.3% among 360,000 | AID 651819, 2012; in the data active means activity change below about -30%
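TRiC (40 or 20 nM final, by batch activity) in 30 mM Tris pH 7.4, 100 mM KCl, 5 mM MgCl2, 1 mM DTT was treated with compound at 76 uM single dose, then 10 uM ATP, 30 min at 37 °C. ADP was read by HTRF Transcreener.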
uPA surface inh – qHTS for Inhibitors of Cell Surface uPA Generation. Potency, µM (top dose mostly 38.3 µM), most hits filed as inhibitors. AID 540303, 2011. cell surface uPA generation assay, qHTS. hit rate 0.31% among 330,000; active means well fitted inhibition curve with a large enough effect; inconclusive means small, poorly fitted or top-dose-only effect; inactive means no such curve, though single readings can be large or run the other way; tested in mouse RAW 264.7 cells; further: nearly all actives have a fitted effect of over 55% in size
MBNL1 CUG block – qHTS Assay for Inhibitors of MBNL1-poly(CUG) RNA binding. AID 2675, 2010. hit rate 0.036% among 280,000. Potency, µM (doses to about 57.5 µM), usual class: inhibitors. TR-FRET MBNL1-His/biotin-(CUG)12 binding, 665/545 ratio; active means well fitted inhibition curve with a large enough effect in the signal ratio, with a control signal flat, not every such curve was filed as active; inconclusive means small, poorly fitted or top-dose-only effect, or effect the other way, or a change in a side signal; inactive means no such curve, though single readings can be large or run the other way; the % refers to the signal ratio
Target sequence (Q9NR56 whole entry, looked up): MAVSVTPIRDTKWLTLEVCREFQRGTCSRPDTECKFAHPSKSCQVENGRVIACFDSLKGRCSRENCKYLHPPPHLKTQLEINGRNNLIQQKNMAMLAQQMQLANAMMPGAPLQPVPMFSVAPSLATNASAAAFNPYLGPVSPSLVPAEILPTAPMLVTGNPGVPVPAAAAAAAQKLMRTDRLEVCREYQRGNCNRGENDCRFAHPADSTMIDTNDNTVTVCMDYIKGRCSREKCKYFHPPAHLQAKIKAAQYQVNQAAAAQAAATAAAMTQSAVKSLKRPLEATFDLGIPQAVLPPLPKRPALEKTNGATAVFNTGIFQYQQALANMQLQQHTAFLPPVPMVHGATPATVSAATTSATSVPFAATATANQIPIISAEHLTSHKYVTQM
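MBNL1-His + Biotin-(CUG)12, cpd titration 92 nM–58 uM; Tb anti-His Ab 0.055 ng/ul, SA-XL665 5 nM (final); 60 min RT; ratiometric 665/545 nm, Ex 340 nm; normalized to buffer and full-complex controls.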
Of the large screens only hits and unclear results are named; the others gave an inactive call. Shown are actives, neighbours in structure and some others; about 0.97% of the full set was active somewhere. Unless noted, the call rests on the fitted dose curve; in most records, active means well fitted curve in the direction sought with a large enough effect; inconclusive means small, poorly fitted or top-dose-only effect, or another doubt; inactive means no such curve, though single readings can be large; an effect the other way counts as inactive or inconclusive.

CCOC(=O)c1c(-c2ccco2)csc1N	pAkt inh -124%
COc1ccc(-n2c(/C=C/c3c(C)[nH]c4ccccc34)nc3ccccc3c2=O)cc1	Epigenetic derep 10µM (no result: pAkt inh, MmCpn inh, CCT chaperon mod, uPA surface inh, MBNL1 CUG block)
CCc1cc2c(CN3CCN(C)CC3)cc(=O)oc2cc1O	none
Cc1ccc(S(=O)(=O)Nc2ccccc2N2CCOCC2)cc1	none (no result: Epigenetic derep)
O=C(NCCCN1CCOCC1)c1ccc(S(=O)(=O)Nc2ccccc2)cc1	none (no result: Epigenetic derep, MBNL1 CUG block)
CN(C)S(=O)(=O)n1cc(/C=C(\NC(=O)c2ccccc2)C(=O)N2CCCC2)c2ccccc21	uPA surface inh inconclusive (no result: pAkt inh, Epigenetic derep)
CC(=O)c1ccc(N2CCN(C(C)C(=O)NC3CCCc4ccccc43)CC2)cc1 (stereo not given)	none
COc1cc(CNC(=O)c2cc(-c3cc(Cl)ccc3OC)n[nH]2)cc(OC)c1	none (no result: MmCpn inh, Epigenetic derep, uPA surface inh, MBNL1 CUG block)
CCCN(CCC)S(=O)(=O)c1ccc(C(=O)OCCN2C(=O)c3cccc4c(N5CCOCC5)ccc(c34)C2=O)cc1	Epigenetic derep 25µM
C=CS(=O)(=O)c1ccc(Oc2ccc(S(=O)(=O)C=C)cc2)cc1	CCT chaperon mod -45
CC(C)c1ccc(CN2CCN(C(=O)CCl)CC2)cc1	uPA surface inh 3.5µM
Cc1ccccc1N(CC(=O)NC1CCCC1)C(=O)CS(=O)CC(=O)Nc1ccc2c(c1)OCO2 (stereo not given)	none
CN(CC(=O)Nc1ccccc1Cl)C(=O)c1cc(C2CC2)nn1-c1ccccc1	CCT chaperon mod -31 (no result: Epigenetic derep, MBNL1 CUG block)
Cc1ccc(NC(=O)N2CCCC2C(=O)NCCc2ccccc2)cc1 (stereo not given)	pAkt inh -121%
O=C1C(=NO)C(c2ccccc2)Oc2ccccc21 (stereo not given)	none (no result: MmCpn inh, Epigenetic derep, MBNL1 CUG block)
Cc1nc(N)sc1-c1csc(Nc2ccccn2)n1	pAkt inh -110%
C=CCC1(CC=C)CCCN1C(=O)C1CCC(=O)N(CCc2ccccc2)C1 (stereo not given)	none (no result: Epigenetic derep)
O=C(c1ccc(Cl)cc1Cl)N1CCN(c2ccccn2)CC1	CCT chaperon mod -33 (no result: Epigenetic derep)
O=c1c2sc3ccccc3c2n(Cc2ccccc2F)c(=O)n1CCc1ccccc1	none (no result: pAkt inh, MmCpn inh, CCT chaperon mod, uPA surface inh, MBNL1 CUG block)
O=C(CN1C(=O)COc2ccccc21)N1CCc2ccccc21	pAkt inh -107%
Cc1ccc(NC(=O)N2CCCC(C(=O)O)C2)cc1 (stereo not given)	CCT chaperon mod -43
COc1cc(NC(=O)c2c(F)c(F)c(OC)c(F)c2F)ccc1NC(=O)c1cccs1	none (no result: Epigenetic derep)
Cc1c(Cl)cccc1NC(=O)NC1CCCCC1	CCT chaperon mod -40
COC(=O)[C@H]1C[C@@H]1[C@H](N)c1ccccc1	CCT chaperon mod -49.4
COc1cc(OC)c(OC)cc1/C=C1\CC(C)C/C(=C\c2cc(OC)c(OC)cc2OC)C1=O (stereo not given)	uPA surface inh 8.9µM (no result: Epigenetic derep)
Cc1ccc(C#CC[N+]2(CC#Cc3ccc(C)cc3)CCCCC2)cc1	uPA surface inh 7.08µM
CS(=O)(=O)c1nc(-c2ccc(F)cc2)cc(C(F)(F)F)n1	none
Fc1ccc(-c2cc(C(F)(F)C(F)F)[nH]n2)cc1	CCT chaperon mod -37
Cn1ccc2cc(-c3ccc4ncnc(NCc5cccc(F)c5)c4c3)ccc21	none (no result: pAkt inh, Epigenetic derep, CCT chaperon mod, uPA surface inh, MBNL1 CUG block)
O=C(N/N=C/c1cc(O)ccc1Br)c1cccnc1	uPA surface inh 10µM (no result: Epigenetic derep)
Cc1ccc(NC(=O)/C=C/c2ccc([N+](=O)[O-])s2)cc1	Epigenetic derep 8.9µM (no result: MBNL1 CUG block)
CCCCCCCC#Cc1ccccc1C(NC(=O)OC)C(C(=O)OC)C(=O)OC (stereo not given)	none (no result: pAkt inh, MmCpn inh, CCT chaperon mod, uPA surface inh, MBNL1 CUG block)
CCN1CCN(Cc2ccc(NC(=O)c3ccc(C)c(NC(=O)c4nccn4C)c3)cc2C(F)(F)F)CC1	none
Cc1ccc(C)c(CNC(=O)CCn2cccn2)c1	none (no result: pAkt inh, MmCpn inh, CCT chaperon mod, uPA surface inh, MBNL1 CUG block)
COc1cccc(CNC(=O)c2nnn(CC(=O)Nc3ccc(C)c(C)c3)c2N)c1	none
Cc1ccc(NC(=O)N2CCN(C/C=C/c3ccccc3)CC2)cc1	none
COc1ccccc1N1CC(C(=O)OC(C)C(=O)N2CCCc3ccccc32)CC1=O (stereo not given)	CCT chaperon mod -60.5
Cc1ccccc1OCC(=O)NNC(=O)c1ccc(-c2ccccc2)cc1	pAkt inh -83%
